# Source: PubChem BioAssay (NCATS)
# Records with an inconclusive call do not appear. Entries that show only a call come without a potency. The source made the active and inactive calls. Unless noted, the call rests on the fitted dose curve; in most records, active means well fitted curve in the direction sought with a large enough effect; inconclusive means small, poorly fitted or top-dose-only effect, or another doubt; inactive means no such curve, though single readings can be large; an effect the other way counts as inactive or inconclusive.
# What was measured:
# [1] = qHTS assay for small molecule antagonists of retinoid X receptor alpha signaling (AID 588546; active means well fitted inhibition curve with a large enough effect in the signal ratio, with a control signal flat, not every such curve was filed as active; the % refers to the signal ratio; further: potency means the concentration at half of the fitted maximal effect;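 on max response: cells stimulated with 9-cis-retinoic acid as agonist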); settings: HEK293T RXRa-UAS-bla, beta-lactamase ratio, antagonist mode; measured here: W530 green channel, cytotoxicity proxy
# In short: (§1)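 Beta-lactamase reporter inhibition, read as CCF4 fluorescence ratio (ex 405, em 460/530 nm) after 2 h at RT. HEK293T UAS-bla cells, 2500/well, were stimulated with 9-cis-RA at 500 or 100 nM final alongside test compound for 18 h at 37 C.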
# [2] = molecular target: Retinoic acid receptor RXR-alpha (Homo sapiens) (UniProt P19793); experiment: as above; settings: HEK293T RXRa-UAS-bla, beta-lactamase ratio, antagonist mode
# In short: as §1
# [3] = molecular target: Thyroid hormone receptor beta (Homo sapiens) (UniProt P10828); experiment: qHTS assay for small molecule antagonists of thyroid hormone receptor beta signaling (AID 588547; active means well fitted inhibition curve with a large enough effect in the signal ratio, with a control signal flat, not every such curve was filed as active; the % refers to the signal ratio; further: potency means the concentration at half of the fitted maximal effect); settings: TR-UAS-bla HEK293, beta-lactamase ratio, antagonist mode, 18 h
# In short: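 TR-UAS-bla GripTite HEK293 cells in 2% charcoal/dextran FBS medium were preincubated 4 h at 37 C, given compound (0.59 nM to 92 uM) plus 0.4 nM T3 (final) for 18 h, then CCF4 for 2 h at RT; Hill fit gave IC50.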
# [4] = qHTS assay for small molecule agonists of the antioxidant response element (ARE) signaling pathway measured by Nrf2-dependant transcriptional activity (AID 720636; active means well fitted curve in the direction sought with a large enough effect in the repeat runs; an effect the other way counts as inactive or inconclusive;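 further: HepG2 cells with an ARE-driven luciferase reporter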)
# In short: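 Attachment 6 hr at 37 C, then compound versus DMSO vehicle for 16 hr in ARE-luc HepG2 cells (1% dialyzed FBS); luminescence recorded 30 min after ONE-Glo addition at room temperature.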
# [5] = molecular target: Luciferin 4-monooxygenase (Photinus pyralis) (UniProt P08659); experiment: Biochemical firefly luciferase enzyme assay for NPC (AID 624030);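 further: purified P. pyralis luciferase at 10 nM with luciferin and ATP substrate; series mostly up to about 59 µM; nearly all actives have a fitted effect of over 70% in size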
# In short: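 Counter-screen for direct inhibition of the luciferase enzyme by approved-drug library compounds, run at 10 nM enzyme in 50 mM Tris acetate (final). Luminescence was read within 5 min of enzyme-buffer addition and normalized to PTC124 versus DMSO (0%).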
# [6] = S16 Schwann cell PMP22 intronic element firefly luciferase assay (AID 624032); further: series mostly up to about 58 µM; nearly all actives have a fitted effect of over 30% in size
# In short: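 Rat S16 Schwann cells stably carrying a PMP22 intronic element-driven Fluc reporter were seeded overnight, then exposed to compounds for 24 h at 37 °C. Luminescence was normalized to PTC124 (positive control) and DMSO (0% activity).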
# [7] = molecular target: Mitogen-activated protein kinase 10 (Mus musculus) (UniProt Q61831); experiment: JNK3 AlphaScreen Assay (AID 530; active means well fitted curve in either direction with a large enough effect, not every such curve was filed as active;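 further: kinase came from lysate of stimulated human HepG2 cells; signal reports phosphorylation of biotinylated GST-cJun 1-79 at Ser73 with 10 µM ATP; series mostly up to about 57 µM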)
# In short: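 JNK3 came from HepG2 lysates pre-activated with IL-1beta and TNF-alpha and phosphorylated biotinylated GST-cJun (1-79) at 10 uM ATP, pH 7.6, room temperature. Compounds were titrated. AlphaScreen signal used anti-phospho-cJun (Ser73) antibody.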
# [8] = molecular target: 3',5'-cyclic-AMP phosphodiesterase 4B (Homo sapiens) (UniProt Q07343); experiment: qHTS Assay for Inhibitors of PDE-IV (AID 607; active means well fitted activation curve with a large enough effect in the main read-out, with a control signal flat, not every such curve was filed as active)
# In short: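 Live HEK293 cells with a modified cyclic nucleotide-gated (CNG) channel report intracellular cAMP via membrane-potential dye fluorescence (ex 535/em 590 nm). Endogenous PDE-IV was targeted. Compounds were tested at up to 22.9 uM final; RO 20-1724 100 uM served as control.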
# [9] = molecular target: Cytochrome P450 3A4 (Homo sapiens) (UniProt P08684); experiment: qHTS Assay for Inhibitors and Substrates of Cytochrome P450 3A4 (AID 884); further: nearly all actives have a fitted effect of over 50% in size; further: potency means the concentration at half of the fitted maximal effect
# In short: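 20 nM human CYP3A4 with 25 uM Luciferin-PPXE (at KM) in 200 mM KPO4, preincubated 10 min with compound; NADPH regeneration started a 60 min RT reaction. Luciferin detected by luminescence, normalized to 57 uM ketoconazole as full inhibition.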
# [10] = molecular target: Cytochrome P450 3A4 (Homo sapiens) (UniProt P08684); experiment: qHTS Assay for Activators of Cytochrome P450 3A4 (AID 885); further: nearly all actives have a fitted effect of over 65% in size
# In short: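 Quantitative HTS format: compounds preincubated with 20nM human CYP3A4 and Luciferin-PPXE substrate at KM, reaction started by NADPH regeneration, stopped after 60 min, luciferase luminescence read 20 min later.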
# [11] = molecular target: Peroxisome proliferator-activated receptor delta (Homo sapiens) (UniProt Q03181); experiment: qHTS assay for small molecule agonists of peroxisome proliferator-activated receptor delta signaling (AID 588534; calls by dose curve)
# In short: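 Reporter cells were plated and held 5 hrs at 37 C before compounds were added. After 18 hrs at 37 C, CCF4 dye was loaded for 2 hrs at RT and fluorescence measured.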
# [12] = molecular target: DNA dC->dU-editing enzyme APOBEC-3G (Homo sapiens) (UniProt Q9HC16); experiment: qHTS for inhibitors of Vif-A3G interactions: Validation (AID 588379)
# In short: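 HeLa cells stably expressing Vif and A3G-eYFP, 700 cells/well, incubated overnight at 37 deg C, then exposed to compound overnight at 37 deg C. Inhibition of Vif-mediated degradation read as increased yellow fluorescence (Ex 488/Em 500-530) by laser-scanning cytometry.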
# [13] = molecular target: Cytochrome P450 2D6 (Homo sapiens) (UniProt P10635); experiment: qHTS Assay for Inhibitors and Substrates of Cytochrome P450 2D6 (AID 891);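 further: luciferin methyl ether substrate demethylated by CYP2D6 with NADPH regeneration; nearly all actives have a fitted effect of over 60% in size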
# In short: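 Human CYP2D6 (5 nM) with 30 uM Luciferin-ME EGE (at Km) in 100 mM KPO4, compound preincubated 10 min, then NADPH regeneration system for 60 min at room temperature. Luciferin read by luminescence; normalized to 1.43 uM quinidine.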
# [14] = molecular target: Cytochrome P450 2C19 (Homo sapiens) (UniProt P33261); experiment: qHTS Assay for Inhibitors and Substrates of Cytochrome P450 2C19 (AID 899); further: nearly all actives have a fitted effect of over 60% in size; further: potency means the concentration at half of the fitted maximal effect
# In short: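 In 50mM KPO4, the reaction held 5nM enzyme and KM-level (10uM) Luciferin-H EGE; it ran 60 min at 37C after NADPH regeneration and a 10 min compound preincubation. Luminescence values were scaled to 57uM ketoconazole as complete inhibition.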
# Sequence of 3',5'-cyclic-AMP phosphodiesterase 4B (Homo sapiens) (Q07343 whole entry, looked up): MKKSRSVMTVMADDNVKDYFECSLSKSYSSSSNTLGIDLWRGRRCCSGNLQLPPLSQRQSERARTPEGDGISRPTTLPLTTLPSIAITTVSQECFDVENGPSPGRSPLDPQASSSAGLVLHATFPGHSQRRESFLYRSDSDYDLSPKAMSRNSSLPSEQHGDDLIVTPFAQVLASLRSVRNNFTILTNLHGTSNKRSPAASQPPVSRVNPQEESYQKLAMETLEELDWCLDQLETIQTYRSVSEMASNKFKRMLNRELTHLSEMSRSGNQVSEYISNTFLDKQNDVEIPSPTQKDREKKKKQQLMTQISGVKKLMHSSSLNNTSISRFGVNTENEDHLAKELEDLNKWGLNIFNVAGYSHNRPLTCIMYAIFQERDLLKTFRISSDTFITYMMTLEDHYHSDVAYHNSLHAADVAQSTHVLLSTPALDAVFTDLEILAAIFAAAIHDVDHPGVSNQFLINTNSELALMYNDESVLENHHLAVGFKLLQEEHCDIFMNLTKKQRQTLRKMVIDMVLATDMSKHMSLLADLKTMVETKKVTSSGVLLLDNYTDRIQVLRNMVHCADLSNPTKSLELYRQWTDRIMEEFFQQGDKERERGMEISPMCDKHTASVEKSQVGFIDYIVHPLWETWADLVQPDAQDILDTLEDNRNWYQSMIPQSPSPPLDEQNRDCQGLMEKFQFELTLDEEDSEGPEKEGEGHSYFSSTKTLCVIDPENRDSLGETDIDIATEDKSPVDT
# Sequence of DNA dC->dU-editing enzyme APOBEC-3G (Homo sapiens) (Q9HC16 whole entry, looked up): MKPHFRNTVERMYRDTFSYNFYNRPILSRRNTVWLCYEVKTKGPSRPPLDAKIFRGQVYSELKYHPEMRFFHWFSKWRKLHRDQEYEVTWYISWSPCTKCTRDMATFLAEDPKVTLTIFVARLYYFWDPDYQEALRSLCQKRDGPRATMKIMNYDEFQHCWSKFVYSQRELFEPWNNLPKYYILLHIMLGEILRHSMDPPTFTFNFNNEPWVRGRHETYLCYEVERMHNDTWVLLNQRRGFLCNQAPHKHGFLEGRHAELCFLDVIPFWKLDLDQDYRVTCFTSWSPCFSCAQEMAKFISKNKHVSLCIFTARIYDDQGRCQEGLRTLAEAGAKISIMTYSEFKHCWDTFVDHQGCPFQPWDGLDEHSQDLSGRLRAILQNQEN
# Sequence of Cytochrome P450 3A4 (Homo sapiens) (P08684 whole entry, looked up): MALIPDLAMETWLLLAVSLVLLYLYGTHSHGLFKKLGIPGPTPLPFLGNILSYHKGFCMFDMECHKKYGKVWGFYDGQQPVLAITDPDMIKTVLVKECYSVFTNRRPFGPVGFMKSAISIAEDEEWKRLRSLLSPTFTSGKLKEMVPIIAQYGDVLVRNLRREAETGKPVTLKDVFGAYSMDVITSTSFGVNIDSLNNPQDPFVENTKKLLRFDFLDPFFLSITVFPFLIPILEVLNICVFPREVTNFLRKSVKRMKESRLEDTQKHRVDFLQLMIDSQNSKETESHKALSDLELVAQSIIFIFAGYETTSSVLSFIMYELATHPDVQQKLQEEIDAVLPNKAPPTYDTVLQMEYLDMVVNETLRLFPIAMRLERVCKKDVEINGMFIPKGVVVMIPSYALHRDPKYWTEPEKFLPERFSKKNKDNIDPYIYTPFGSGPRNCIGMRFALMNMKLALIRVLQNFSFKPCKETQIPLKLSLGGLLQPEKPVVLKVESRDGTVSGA
# Sequence of Luciferin 4-monooxygenase (Photinus pyralis) (P08659 whole entry, looked up): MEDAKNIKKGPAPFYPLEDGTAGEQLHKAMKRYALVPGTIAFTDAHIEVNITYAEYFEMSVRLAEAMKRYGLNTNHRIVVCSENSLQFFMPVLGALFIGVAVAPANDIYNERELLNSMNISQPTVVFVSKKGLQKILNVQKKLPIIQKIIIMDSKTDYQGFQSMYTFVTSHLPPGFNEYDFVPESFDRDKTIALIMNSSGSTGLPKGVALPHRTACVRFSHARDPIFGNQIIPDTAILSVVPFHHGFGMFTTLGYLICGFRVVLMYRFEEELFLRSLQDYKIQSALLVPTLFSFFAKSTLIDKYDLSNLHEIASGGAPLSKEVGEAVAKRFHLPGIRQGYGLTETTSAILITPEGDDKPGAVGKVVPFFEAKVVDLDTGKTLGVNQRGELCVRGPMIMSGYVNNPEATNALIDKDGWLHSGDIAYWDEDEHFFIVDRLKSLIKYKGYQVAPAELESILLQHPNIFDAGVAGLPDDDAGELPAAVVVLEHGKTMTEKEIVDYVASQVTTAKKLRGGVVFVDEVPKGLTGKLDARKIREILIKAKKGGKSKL
# Sequence of Cytochrome P450 2D6 (Homo sapiens) (P10635 whole entry, looked up): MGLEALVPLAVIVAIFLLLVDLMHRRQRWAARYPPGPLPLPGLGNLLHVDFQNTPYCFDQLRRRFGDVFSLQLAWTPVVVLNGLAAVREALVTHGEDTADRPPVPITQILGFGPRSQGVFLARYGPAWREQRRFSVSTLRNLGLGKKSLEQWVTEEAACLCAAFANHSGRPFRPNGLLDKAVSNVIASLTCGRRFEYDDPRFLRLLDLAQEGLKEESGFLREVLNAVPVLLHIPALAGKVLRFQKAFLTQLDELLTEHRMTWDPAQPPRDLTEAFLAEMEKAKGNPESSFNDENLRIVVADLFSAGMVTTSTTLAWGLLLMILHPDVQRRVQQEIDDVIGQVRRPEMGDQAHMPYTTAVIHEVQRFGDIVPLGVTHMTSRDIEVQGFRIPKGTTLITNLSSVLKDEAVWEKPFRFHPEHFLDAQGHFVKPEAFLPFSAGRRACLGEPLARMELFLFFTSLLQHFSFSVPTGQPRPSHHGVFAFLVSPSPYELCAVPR
# Sequence of Cytochrome P450 2C19 (Homo sapiens) (P33261 whole entry, looked up): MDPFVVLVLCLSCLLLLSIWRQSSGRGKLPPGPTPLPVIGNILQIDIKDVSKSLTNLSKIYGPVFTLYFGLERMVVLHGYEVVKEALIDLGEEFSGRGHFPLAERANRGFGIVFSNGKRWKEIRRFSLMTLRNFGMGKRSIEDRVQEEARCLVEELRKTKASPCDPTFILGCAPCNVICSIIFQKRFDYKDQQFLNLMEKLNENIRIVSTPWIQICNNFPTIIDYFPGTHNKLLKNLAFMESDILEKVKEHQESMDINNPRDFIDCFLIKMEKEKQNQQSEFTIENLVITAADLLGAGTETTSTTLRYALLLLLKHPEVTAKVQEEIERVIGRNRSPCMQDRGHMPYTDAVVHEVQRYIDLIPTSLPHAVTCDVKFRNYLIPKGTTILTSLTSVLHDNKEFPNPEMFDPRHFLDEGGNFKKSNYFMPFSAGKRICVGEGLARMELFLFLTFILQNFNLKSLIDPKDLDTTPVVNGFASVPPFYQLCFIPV
# Sequence of Peroxisome proliferator-activated receptor delta (Homo sapiens) (Q03181 whole entry, looked up): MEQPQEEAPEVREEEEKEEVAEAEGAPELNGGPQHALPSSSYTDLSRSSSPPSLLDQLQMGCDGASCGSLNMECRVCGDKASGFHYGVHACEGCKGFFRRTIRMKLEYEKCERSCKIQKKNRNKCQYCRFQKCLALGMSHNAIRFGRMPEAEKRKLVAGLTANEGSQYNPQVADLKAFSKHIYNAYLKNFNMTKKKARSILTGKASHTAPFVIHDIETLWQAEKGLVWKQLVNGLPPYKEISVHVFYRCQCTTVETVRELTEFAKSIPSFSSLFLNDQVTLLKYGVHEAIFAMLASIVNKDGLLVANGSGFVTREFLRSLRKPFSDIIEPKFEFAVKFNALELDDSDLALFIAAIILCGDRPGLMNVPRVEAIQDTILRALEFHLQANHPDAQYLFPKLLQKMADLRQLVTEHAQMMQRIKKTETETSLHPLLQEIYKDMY
# Sequence of Thyroid hormone receptor beta (Homo sapiens) (P10828 whole entry, looked up): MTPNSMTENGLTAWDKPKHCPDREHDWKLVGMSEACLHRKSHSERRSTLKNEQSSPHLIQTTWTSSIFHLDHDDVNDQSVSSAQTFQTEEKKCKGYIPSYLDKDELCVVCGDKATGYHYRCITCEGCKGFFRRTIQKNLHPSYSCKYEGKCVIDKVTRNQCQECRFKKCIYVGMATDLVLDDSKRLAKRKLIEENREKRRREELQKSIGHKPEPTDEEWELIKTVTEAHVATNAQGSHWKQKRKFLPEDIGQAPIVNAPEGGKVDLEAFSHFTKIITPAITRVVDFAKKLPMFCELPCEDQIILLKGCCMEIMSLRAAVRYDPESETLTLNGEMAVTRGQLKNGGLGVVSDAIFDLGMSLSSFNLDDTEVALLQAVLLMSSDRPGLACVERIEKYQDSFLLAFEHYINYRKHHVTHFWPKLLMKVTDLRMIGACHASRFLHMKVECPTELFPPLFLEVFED
# Sequence of Retinoic acid receptor RXR-alpha (Homo sapiens) (P19793 whole entry, looked up): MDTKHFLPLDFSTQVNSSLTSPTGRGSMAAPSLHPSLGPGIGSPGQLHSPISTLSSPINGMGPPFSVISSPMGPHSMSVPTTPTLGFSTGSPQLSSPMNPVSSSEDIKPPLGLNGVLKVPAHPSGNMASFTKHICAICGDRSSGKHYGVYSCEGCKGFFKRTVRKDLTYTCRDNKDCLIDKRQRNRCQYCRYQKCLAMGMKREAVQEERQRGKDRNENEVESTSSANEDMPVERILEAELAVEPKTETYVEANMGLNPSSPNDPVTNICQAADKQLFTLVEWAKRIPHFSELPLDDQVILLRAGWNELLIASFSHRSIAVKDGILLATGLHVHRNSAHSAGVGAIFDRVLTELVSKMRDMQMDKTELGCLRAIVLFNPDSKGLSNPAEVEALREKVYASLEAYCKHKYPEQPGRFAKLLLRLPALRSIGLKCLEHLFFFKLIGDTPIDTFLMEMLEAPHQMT
structure (smiles),measurement,setting,value
N#Cc1c(Cl)c(Cl)c(Cl)c(C#N)c1Cl,max response,[1],-33.7%
same,Potency,[2],7.08 µM (active)
same,Potency,[3],2.51 µM (active)
same,Potency,[4],inactive
CC[C@]1([C@H]2O[C@@H]([C@@H]3O[C@](O)(CO)[C@@H](C)C[C@H]3C)C[C@H]2C)CC[C@@H]([C@]2(C)CC[C@@]3(C[C@@H](O)[C@@H](C)[C@@H]([C@H](C)[C@H](OC)[C@H](C)C(=O)O)O3)O2)O1,Potency,[5],inactive
CNC1=CN(O)C(c2ccccc2)=c2cc(Cl)ccc2=N1,Potency,[5],inactive
same,Potency,[6],inactive
COC(=O)[C@@H]1C[C@H]1[C@@H](NP(=O)(c1ccccc1)c1ccccc1)c1ccccc1,outcome,[7],inactive
same,outcome,[8],inactive
COC(=O)[C@@H]1C[C@@]1(C)[C@@H](NP(=O)(c1ccccc1)c1ccccc1)c1ccccc1,outcome,[7],inactive
same,Potency,[9],7.94 µM (active)
same,Potency,[10],inactive
c1ccc2ncccc2c1,outcome,[7],inactive
same,outcome,[11],inactive
CC(C)[C@]1(NC(=O)[C@@H]2C=C3c4cccc5[nH]cc(c45)C[C@H]3N(C)C2)O[C@@]2(O)C3CCCN3C(=O)[C@H](Cc3ccccc3)N2C1=O (some centres not stated),Potency,[9],1 µM (active)
same,Potency,[10],inactive
same,outcome,[12],inactive
COc1ccc2c(c1OC)C(=O)O[C@@H]2C1c2cc3c(cc2CCN1C)OCO3 (some centres not stated),outcome,[12],inactive
CCCC[C@@H]1C[C@H]1C(NP(=O)(c1ccccc1)c1ccccc1)c1ccc(Cl)cc1 (some centres not stated),outcome,[7],inactive
same,Potency,[13],inactive
COC(=O)C1(C)C=C2C(=C(C)C(=O)C2C)CN1 (configuration not stated),outcome,[7],inactive
same,outcome,[8],inactive
CC1CCC2C(C)C(=O)OC3OC4(C)CCC1C32OO4 (configuration not stated),outcome,[12],inactive
C[C@]12[C@H](O)CC3C(CC[C@@H]4C[C@@H](O)CC[C@]34C)[C@@]1(O)CC[C@@H]2C1=CC(=O)OC1 (some centres not stated),Potency,[9],inactive
same,outcome,[12],inactive
CCC/C=C(\CCC)C(NP(=O)(c1ccccc1)c1ccccc1)c1ccccc1 (configuration not stated),outcome,[7],inactive
same,Potency,[9],6.31 µM (active)
same,Potency,[10],inactive
CNC(=O)[C@@H]1C[C@H]1[C@@H](NP(=O)(c1ccccc1)c1ccccc1)c1ccccc1,outcome,[7],inactive
same,outcome,[8],inactive
CN(C)C1C(=O)C(C(N)=O)=C(O)[C@@]2(O)C(=O)C3=C(O)c4c(O)cccc4[C@@](C)(O)C3[C@H](O)C12 (some centres not stated),outcome,[12],inactive
O=c1cccc2n1CC1CC2CN2CCCC[C@H]12 (some centres not stated),Potency,[9],inactive
same,outcome,[12],inactive
COc1ccc(CC2c3cc(OC)c(OC)cc3CCN2C)cc1OC (configuration not stated),Potency,[9],inactive
same,outcome,[12],inactive
COc1ccc2c(c1OC)C(=O)O[C@@H]2[C@H]1c2cc3c(cc2CCN1C)OCO3,outcome,[7],inactive
same,Potency,[14],3.16 µM (active)
COc1cc2c(cc1OC)-c1c(OC)c(OC)c(CO)c3c1C(C2)N(C)CC3 (configuration not stated),Potency,[9],31.6 µM (active)
same,Potency,[10],inactive
same,outcome,[12],inactive
O=C(Oc1ccc([N+](=O)[O-])cc1)N1CCC(N2CCCCC2)CC1,outcome,[7],inactive
same,outcome,[8],inactive
CC1CC[C@@]2(OC1)O[C@@H]1[C@@H](O)[C@H]3C4CC[C@H]5C[C@@H](O[C@@H]6O[C@H](CO)[C@H](O[C@@H]7O[C@H](CO)[C@@H](O)[C@H](O[C@@H]8OC[C@@H](O)[C@H](O)[C@H]8O)[C@H]7O[C@@H]7O[C@H](CO)[C@@H](O)[C@H](O[C@@H]8O[C@H](CO)[C@@H](O)[C@H](O)[C@H]8O)[C@H]7O)[C@H](O)[C@H]6O)[C@H](O)C[C@]5(C)C4CC[C@]3(C)[C@H]1[C@@H]2C (some centres not stated),Potency,[9],inactive
same,outcome,[12],inactive
COC(=O)[C@@H]1C[C@@H]1[C@@H](NP(=O)(c1ccccc1)c1ccccc1)c1ccccc1,outcome,[7],inactive
same,outcome,[8],inactive
CCCC/C=C/[C@@H](NP(=O)(c1ccccc1)c1ccccc1)c1ccccc1OC,outcome,[7],inactive
same,Potency,[9],6.31 µM (active)
same,Potency,[10],inactive
C=C[C@@H]1C[C@@]1(C)[C@@H](NP(=O)(c1ccccc1)c1ccccc1)c1ccccc1,outcome,[7],inactive
same,Potency,[9],10 µM (active)
same,Potency,[10],inactive
COC(=O)[C@@]1(Cc2ccccc2)[C@H]2c3cc(C(=O)N(C)C)n(C)c3C[C@H]2CN1C(=O)c1ccccc1,outcome,[7],inactive
same,outcome,[8],inactive
COC(=O)[C@]1(C)C[C@H]1[C@H](NP(=O)(c1ccccc1)c1ccccc1)c1ccccc1,outcome,[7],inactive
same,Potency,[10],inactive
C=C(CC1(CNP(=O)(c2ccccc2)c2ccccc2)CC1)c1ccccc1,outcome,[7],inactive
same,Potency,[9],3.98 µM (active)
same,Potency,[10],inactive
C[C@@H]1O[C@H](O[C@H]2C[C@@H](O)[C@]3(CO)[C@H]4[C@H](O)C[C@]5(C)[C@@H](C6=CC(=O)OC6)CC[C@@]5(O)[C@H]4CC[C@]3(O)C2)[C@@H](O)[C@H](O)[C@H]1O,outcome,[7],inactive
same,Potency,[13],inactive
same,Potency,[14],inactive
